Unmarked numbers belong to inactive results. No rule for the calls is given here.
What follows are compounds tested against Pantothenate synthetase (Mycobacterium tuberculosis (strain ATCC 25618 / H37Rv)) (UniProt P9WIL5) (assay: Coupled enzyme confirmation of inhibitors against recombinant Mtb PanC (AID 375;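 also: 0% = full reaction with vehicle and 100% = no enzyme background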)). Settings: coupled enzyme assay; at 10 µM, stronger effect = higher value.
Pantothenate synthetase (Mycobacterium tuberculosis (strain ATCC 25618 / H37Rv)), sequence (P9WIL5 whole entry, looked up): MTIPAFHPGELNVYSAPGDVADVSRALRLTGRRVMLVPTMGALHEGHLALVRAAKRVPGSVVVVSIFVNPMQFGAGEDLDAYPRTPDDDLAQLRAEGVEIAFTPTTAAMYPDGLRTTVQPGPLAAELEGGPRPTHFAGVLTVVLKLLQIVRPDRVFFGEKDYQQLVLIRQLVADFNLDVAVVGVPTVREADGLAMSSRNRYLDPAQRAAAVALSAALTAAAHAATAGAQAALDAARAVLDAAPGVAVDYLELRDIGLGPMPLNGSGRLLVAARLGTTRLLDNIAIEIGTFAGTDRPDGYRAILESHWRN

Row | Structure (SMILES) | inhibition [%]
1 | Cc1ccccc1C(=O)N1CCC(C(=O)Nc2ccc(S(=O)(=O)N3CCCC3)cc2)CC1 | 3
2 | CCOC(=O)C1=C(N)c2ccccc2CC1C(C)C (stereo not given) | 0
3 | O=C(CC1CCCCC1)NCc1ccccn1 | 0
4 | CCC(=O)Oc1ccc(C/C(=N\O)c2ccc(O)cc2O)o1 | 0
5 | CCSc1nc2c(c(=O)n1CC)SC(C)C2 (stereo not given) | 0
6 | CCN(CC)C(=O)Cn1ncc2c1-c1ccccc1OC2 | 0
7 | CCOC(=O)c1[nH]c2ccccc2c1NC(=O)C(CC)CC | 8
8 | COc1ccc(CN(Cc2cc3cc4c(cc3[nH]c2=O)OCO4)C(=O)NC2CCCCC2)cc1 | 3
9 | CCc1ccccc1NC(=O)CN(c1cccc(OC)c1)S(C)(=O)=O | 7
10 | CC(C)COC(=O)C(C#N)c1nc2ccccc2nc1N1CCN(Cc2ccccc2)CC1 (stereo not given) | 0
11 | Cc1cccc(C)c1NC(=O)CS(=O)CC(=O)NC1CCCc2ccccc21 (stereo not given) | 12
12 | CC(C)=CCSc1nnc(CCNC(=O)OC(C)(C)C)o1 | 3
13 | Oc1ccc(/C=C/c2cc(O)cc(O)c2)cc1 | 0
14 | COC(=O)C1=C(C)NC(=O)C1(NC(=O)CN1CCCC1=O)C(F)(F)F (stereo not given) | 5
15 | CCOC(=O)/C(C#N)=C(/C)c1ccc(OC)cc1 | 0
16 | COc1cc(NS(=O)(=O)c2ccc(N)cc2)ncn1 | 0
17 | COC(=O)Nc1ccc(NC(C)=O)cc1 | 0
18 | COc1ccccc1OCC(=O)N1CCN(c2ccccc2OC)CC1 | 0
19 | CCn1c(=O)cc(SCC(=O)Nc2cccnc2)c2ccccc21 | 0
20 | CC1=C(C(=O)OCc2ccccc2)C(c2ccc(C)o2)C2=C(CCCC2=O)N1 (stereo not given) | 4

Row | Structure (SMILES) | inhibition [%]
21 | COC(=O)c1cc(OC)c(OC)cc1NC(=O)CC1CCCCC1 | 1
22 | CC(C)COC(=O)N(C)c1ccc(C(O)(C(F)(F)F)C(F)(F)F)cc1 | 5
23 | CCn1nnc(-c2ccccc2NC(=O)c2ccc(-n3cnnn3)cc2)n1 | 9
24 | Cc1ccc(NC(=O)CS(=O)CC(=O)NCC2CCCO2)cc1 (stereo not given) | 0
25 | Cc1ccc(CSC2=NCCN2C(=O)C2CC2)cc1 | 2
26 | CN(C(=O)c1ccc2c(=O)n3c(nc2c1)CCCCC3)c1ccccc1 | 4
27 | O=C(NCc1ccc(F)cc1)C1CCN(C(=O)NCc2ccccc2)CC1 | 0
28 | CC1=C(C#N)C(c2ccc3ncccc3c2)C(C#N)=C(C)N1 | 4
29 | S=c1[nH]c2ccc(Cl)cc2[nH]1 | 9
30 | CCCN1CCN(CCCNC(=O)Cn2nc(-c3ccc(Cl)cc3)ccc2=O)CC1 | 0
31 | COCCN(C(=O)c1csnn1)C(C(=O)NC(C)(C)C)c1cccc(OC)c1 (stereo not given) | 1
32 | Cc1cccn2c(=O)c3cc(C#N)c(=O)n(CCCN4CCOCC4)c3nc12 | 0
33 | COc1ccc(C)cc1NCc1cccc(OC)c1OC | 0
34 | CCOc1ccc(C(=O)N2CCN(c3ccccc3)CC2)cc1OCC | 1
35 | Cc1ccccc1NC(=O)c1ccc(NC(=O)c2ccco2)cc1 | 0
36 | Cn1c(=O)c2c(ncn2CC(O)CO)n(C)c1=O (stereo not given) | 0
37 | COc1ccc(CNC(=O)COC(=O)c2n[nH]c3ccccc23)cc1OC | 7
38 | Cn1c(=O)[nH]c(=O)c2c1nc(Br)n2Cc1ccccc1F | 0
39 | CCCNc1nc(N2CCOCC2)nc(N2CCOCC2)n1 | 0
40 | CCOC(=O)CN(C(=O)CSc1nnc(-c2ccncc2)n1CCCN(C)C)c1ccccc1 | 11

From PubChem BioAssay
